Bioassay records (PubChem)
In the library only some 3.6% were active in any assay of this set; here they are far more common.
Abeta yeast res: compounds reversing amyloid beta toxicity in yeast; Potency, µM (series often up to 46.1 µM), usual class: activators; 410,000 compounds, 0.063% hits; yeast expressing A-beta42, growth rescue, OD600, 48 h; response scale: 0% DMSO, 100% iron-clioquinol control; note: nearly all actives have a fitted effect of over 55% in size
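Yeast growth medium received pinned compounds, then yeast cells expressing toxic A-beta were added; plates incubated at 30 C for 48 hr. Growth read as absorbance at 600 nm, normalized to DMSO and equimolar FeCl3 plus clioquinol controls.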
TDP-43 yeast inh: rescues yeast growth from TDP-43 toxicity; TDP-43 expressing yeast growth rescue, BacTiter-Glo, 24 h; Potency, µM (top dose mostly 46.1 µM), inactives show at the highest dose growth rescue (activation), most hits filed as activators; 410,000 compounds, 1.8% hits; note: % of control where 0% means no effect; nearly all actives have a fitted effect of over 50% in size
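Luminescence from BacTiter-Glo reports growth of TDP-43-expressing yeast after 24 hr at 30 deg C with compound. Cells were raffinose-pregrown to mid-log, then seeded in galactose medium at OD600=0.02.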
FUS suppressor: FUS proteinopathy suppression in yeast | Potency, µM (series often up to 76.6 µM), actives largely listed as activators | AID 1347120 | 390,000 compounds, 0.24% hits | S. cerevisiae FUS-expressing, growth rescue, OD600, 24 h;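 note: plate controls were DMSO vehicle for no effect and reference control for full effect; nearly all actives have a fitted effect of over 55% in size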
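Yeast expressing FUS under galactose induction, OD 0.005 in 2% galactose medium; compounds in a dilution series, 24 h at 30C. Growth rescue by absorbance at 600 nm; CP55940 positive control, DMSO negative.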
MmCpn inh: inhibitors of Methanococcus maripaludis chaperonin TRiC (MmCpn); Potency, µM (titrated, usually from 76.9 µM), for the others: top-dose activity, negative = inhibition, most hits filed as inhibitors; 330,000 compounds, 0.031% hits; purified Mm-Cpn ATPase, ADP Transcreener TR-FRET; AID 504842; note: % is set by controls: 0 for no effect and ±100 for the full control effect; nearly all actives have a fitted effect of over 80% in size
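TR-FRET (320 nm excitation; 590 and 665 nm emission) reports ADP made from 10 uM ATP by 25 nM enzyme; compounds were preincubated 10 min, reaction run 30 min, both at 37°C.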
aSyn yeast inh: rescues yeast growth from alpha-synuclein toxicity; Yeast expressing alpha-synuclein, growth rescue, BacTiter-Glo, 24 h; Potency, µM (titrated, usually from 46.1 µM), for the others: top-dose growth rescue (activation), usual class: activators; 370,000 compounds, 0.14% hits; AID 652106; note: % of control where 0% means no effect; nearly all actives have a fitted effect of over 65% in size
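Rescue of yeast growth: cells expressing toxic alpha-synuclein, induced in galactose at OD600 0.02, incubated with compound 24 h at 30 C. ATP luminescence quantified growth; inhibitors of toxicity appear as activators.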
ClpP mod: qHTS Assay for Activators of ClpP; 340,000 compounds, 1.9% hits; purified B. subtilis ClpP, FRET peptide cleavage, 20 min; Potency, µM (doses to about 57.5 µM), for inactives: at the top dose activity change, negative = active; ATP-dependent Clp protease proteolytic subunit (Bacillus subtilis (strain 168)), P80244; active = well fitted falling curve with a large enough effect; inconclusive = small, poorly fitted or top-dose-only effect; inactive = no such curve, though single readings can be large or run the other way; note: the source files actives as falling curves though it sought activators and does not explain the sign; nearly all actives have a fitted effect of over 65% in size
Target sequence (P80244 whole entry, looked up): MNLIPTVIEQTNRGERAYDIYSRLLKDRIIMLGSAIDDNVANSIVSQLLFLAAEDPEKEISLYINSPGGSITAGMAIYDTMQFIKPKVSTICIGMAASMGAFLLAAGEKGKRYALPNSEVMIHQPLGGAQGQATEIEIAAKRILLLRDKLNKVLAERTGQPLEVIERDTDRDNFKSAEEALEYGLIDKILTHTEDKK
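FRET quenching reversal measured ClpP activation: 10 microg/mL B. subtilis ClpP at pH 8 with the FRET-FV decapeptide, read at 430 nm after 320 nm excitation. The 20-min minus 0-min signal was scaled between DMSO/no-enzyme wells and ADEP (5.8 microM final).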
Numbers without * were called inactive; i = inactive; ? = inconclusive; · = no result shown; [ ] = dose if it differs, or a comment. Unless noted, calls come from the whole dose curve; as a rule, active = well fitted curve in the direction sought with a large enough effect; inconclusive = small, poorly fitted or top-dose-only effect, or another doubt; inactive = no such curve, though single readings can be large; an effect the other way counts as inactive or inconclusive. Potency is the fitted concentration of half-maximal effect.

SMILES	Abeta yeast res	TDP-43 yeast inh	FUS suppressor	MmCpn inh	aSyn yeast inh	ClpP mod
COCCCNC(=O)/C=C/c1ccc(Cl)cc1Cl	i	14µM*	i	0%	0%	0%
Cc1ccc(NC(=O)c2c([N+](=O)[O-])cnn2C)cc1C	i	0%	i	3%	-7%	0%
CN(C)S(=O)(=O)Oc1ccsc1C(=O)Nc1ccc(Br)cc1	?	13µM*	i	0%	10%	·
COc1cccc(C(=O)Nc2cccc(-c3ccccc3)c2)c1	i	18µM*	i	0%	-1%	-1%
Cc1ccc(S(=O)(=O)n2nccc2-c2c(-c3ccccc3)noc2C)cc1	i	-13%	i	-3%	1%	·
COc1cc(-c2nc3ccccn3c2/N=C/c2cccc(F)c2)ccc1O	i	3%	·	-7%	-5%	-14%
COc1cccc(NC(C)C(=O)Nc2cc([N+](=O)[O-])ccc2Cl)c1 (centres undefined)	i	11µM*	i	-1%	10%	-3%
O=C(c1ccc(-c2cccc(C(F)(F)F)c2)o1)N1CCN(c2ccccc2O)CC1	?	16µM*	i	-4%	9%	2%
CC1(C(=O)NCc2ccc(F)c(F)c2)Cc2c(-c3ccccc3)ccnc2O1 (centres undefined)	i	35µM*	i	·	9%	-11%
Cc1nc2oc3ccccc3c(=O)c2cc1C(=O)O	i	-20%	i	0%	0%	·
COc1ccccc1Nc1cc(C(=O)NCCCN(C)c2ccccc2)c2ccccc2n1	i	5%	i	·	·	?
COc1cccc(-n2c(=O)c3cc(OC)c(OC)cc3n(CC(=O)Nc3cc(C)[nH]n3)c2=O)c1	i	-2%	·	-2%	1%	28µM*
Cc1oc(-c2ccccc2)nc1C(=O)OCC(=O)NCc1ccc(Cl)cc1	i	14%	i	-3%	6%	3%
CCNC(=S)N(CCc1ccccc1C)Cc1cc2cc(OC)c(OC)cc2[nH]c1=O	i	0%	i	1%	3%	?
CCCC(CCC)C(=O)Nc1cccc(-c2nc3cccnc3s2)c1	i	4%	i	·	·	-7%
COc1ccc2oc(-c3ccco3)cc(=O)c2c1	i	-17%	i	-7%	-1%	4%
Cc1ccc(Nc2nc3ccccc3c3nncn23)cc1C	i	?	i	·	·	?
CCN(CC)c1ccc(C(=O)Nc2ccccc2)cc1[N+](=O)[O-]	i	25µM*	i	1%	4%	·
COc1ccc(-c2nc(C)c(CCNC(=O)c3cccc(C)c3)s2)cc1OC	i	22µM*	i	·	-6%	3%
COc1ccc(NC(=O)c2cc(-c3cc(F)ccc3OC)n[nH]2)c(C)c1	i	22µM*	i	·	-2%	-5%
Cc1ccc(Cc2c(-c3ccccc3)nc3c4ccccc4ccn23)cc1	i	14µM*	?	·	1%	5%
COc1cc(Cl)c(C)cc1NC(=O)Cn1ncc2c(=O)oc3ccccc3c21	i	-8%	i	·	·	1%
Cc1oc(-c2ccc(Cl)cc2)nc1CN1CCCC(C(=O)NCc2ccccc2)C1 (centres undefined)	i	18%	i	·	·	?
O=C(OCc1csc(Nc2ccccc2)n1)c1ccc(Cl)cc1	?	10µM*	i	-4%	-17%	-1%
Cc1cccc(C)c1Nc1c(-c2ccsc2)nc2cccc(C)n12	i	19%	i	·	·	35µM*
SMILES	Abeta yeast res	TDP-43 yeast inh	FUS suppressor	MmCpn inh	aSyn yeast inh	ClpP mod
CCCCc1c(-c2cccc(Br)c2)ncn1CCc1ccccc1OC	i	25µM*	i	·	3%	-1%
C=CCn1c(O)c(N=NC(=S)Nc2ccc(OC)cc2)c2ccccc21	i	?	i	-3%	-10%	22µM*
COc1ccccc1C(=O)NC1CCCCN(Cc2ccc(C)cc2)C1=O (centres undefined)	·	·	i	·	·	·
CCOc1ccc(OCC)c(NC(=O)C2CCN(c3nnc(-n4cccc4)s3)CC2)c1	i	?	i	·	2%	0%
COc1ccc(OC)c(NC(=O)c2c(NCc3ccc(C)o3)sc3c2CCCCC3)c1	i	0%	i	·	·	0%
CCOC(=O)c1ccccc1NC(=O)N(C(C)C)C1CCN(C(C)=O)CC1	i	0%	i	·	·	28µM*
CCN(Cc1cc2cc(OC)ccc2[nH]c1=O)C(=O)Cc1ccc(OC)cc1	i	16%	i	1%	0%	28µM*
CCC1S/C(=N\S(=O)(=O)c2cccs2)N(C2CCCCC2)C1=O (centres undefined)	i	12%	i	-4%	-3%	28µM*
Cc1cc(NCCCCCCCNc2cc(C)nc3cc([N+](=O)[O-])ccc23)c2ccc([N+](=O)[O-])cc2n1	i	14µM*	·	·	1%	1%
Clc1cccc(CNC2CCC23CCCCC3)c1 (centres undefined)	·	·	i	·	·	·
COc1cc2cc(CN(CCN3CCCC3)C(=O)Nc3ccc(F)cc3)c(=O)[nH]c2cc1OC	i	8%	·	-2%	-3%	14µM*
CCc1ccc(S(=O)(=O)c2cn(Cc3ccc(OC)cc3)c3cc(OC)c(OC)cc3c2=O)cc1	i	19%	i	·	·	?
CCOC(=O)c1cccc(NC(=O)CN(C)S(=O)(=O)c2ccc(Cl)s2)c1	·	·	i	·	·	·
O=c1oc2ccccc2c2c1ccc1ccccc12	i	35µM*	i	2%	7%	5%
O=C(Cn1ncc2c3ccccc3n(Cc3ccccc3)c2c1=O)N1CCN(c2ncccn2)CC1	i	27%	?	-5%	15%	32µM*
CCCNC1=C(C)C(=O)CC1	i	0%	i	-1%	4%	32µM*
Cc1cc(=O)oc2cc(OCC(=O)Nc3ccc(N4CCC(C)CC4)cc3)ccc12	i	-2%	i	-9%	1%	-2%
CCOC(=O)Cn1c(-c2cccs2)cc2cc(Cl)ccc21	i	20%	i	·	·	22µM*
O=C(NCC1CCCO1)c1cc(-c2ccccc2)nc2ccc(Br)cc12 (centres undefined)	i	9%	i	-21%	-21%	-17%
CCOC(=O)c1sc(NC(=O)Nc2cccc(Cl)c2)cc1C	i	-13%	·	-11%	-3%	32µM*
Cc1sc(N)nc1-c1cccc([N+](=O)[O-])c1	·	·	·	·	-9%	-4%
Cc1ccc(-c2cn(-c3cccc(Cl)c3)c(S(=O)(=O)CC(=O)Nc3ccccc3F)n2)cc1	i	28%	?	·	·	1%
Cc1ccccc1CSc1nnc(-c2ccncc2)o1	i	14µM*	i	?	7%	0%
